Records with an inconclusive call do not appear. Activity calls are given as the source filed them. The calls were made as follows, unless noted: active = hit-call score of the fitted dose curve at least 0.9, where 1 is the maximum; inconclusive = response in the unintended direction; inactive = score below 0.9.

Consider 10 molecules from PubChem BioAssay (EPA / NIEHS).

For assay [1], the target named is Retinoic acid receptor alpha (Homo sapiens) (UniProt P10276). The assay is described as follows: ATG_DR5_RAR_CIS: Attagene CIS-FACTORIAL HepG2 Assay for human Retinoic Acid Receptor Alpha (RARE), DR5 submotif (AID 2282934; active = hit-call score of the fitted dose curve at least 0.9, where 1 is the maximum; inactive = score below 0.9). The note with it: HepG2 Attagene cis-factorial RARE DR5 reporter, mRNA; actives raise or lower the signal. The gist of the method:
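HepG2 cells transiently transfected with multiplexed reporter units under cis (DR5 RARE) promoters, so endogenous transcription factor activity is measured. After 24 h compound exposure, reporter mRNA is quantified by RT-PCR with fluorescent labelling and capillary electrophoresis; bidirectional fitting versus DMSO.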

Assay [2] in a line: ATG_GRE_CIS: Attagene CIS-FACTORIAL HepG2 Assay for human Glucocorticoid Response Elements (GRE) (AID 2282947; active = hit-call score of the fitted dose curve at least 0.9, where 1 is the maximum; inactive = score below 0.9). The note with it: HepG2 GRE cis-reporter, Attagene multiplex mRNA; actives raise or lower the signal. The gist of the method:
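Following 24 h chemical exposure of transiently transfected HepG2 cells, total RNA was reverse-transcribed and reporter cDNA amplified, fluorescently labelled and sized by capillary electrophoresis. Signal gain or loss was fitted relative to DMSO vehicle.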

Assay [3] addresses Hepatocyte nuclear factor 6 (Homo sapiens) (UniProt Q9UBC0). The assay is described as follows: ATG_HNF6_CIS: Attagene CIS-FACTORIAL HepG2 Assay for human Hepatocyte Nuclear Factor 6 (HNF6) (AID 2282952; active = hit-call score of the fitted dose curve at least 0.9, where 1 is the maximum; inactive = score below 0.9). The note with it: HepG2 Attagene cis-factorial HNF6 reporter transcription; actives raise or lower the signal. The gist of the method: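 Reporter mRNA induction or loss in HepG2 after 24 h exposure; transient cis-MRTU transfection; fragments quantified by capillary electrophoresis; bidirectional analysis, DMSO as negative control.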

Assay [4] can be described thus: ATG_MRE_CIS: Attagene CIS-FACTORIAL HepG2 Assay for human Metal Responsive Element (MRE) (AID 2282954; active = hit-call score of the fitted dose curve at least 0.9, where 1 is the maximum; inactive = score below 0.9). The note with it: HepG2 MRE cis-reporter transcription, Attagene multiplex; actives raise or lower the signal. The procedure, abridged: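 Step one: transfect HepG2 with cis-regulated reporter units. Step two: dose 24 h. Step three: isolate RNA, RT-PCR, 6-FAM label, HpaI digest, capillary electrophoresis. Fit bidirectionally to DMSO.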

The nature of assay [5]: ATG_PBREM_CIS: Attagene CIS-FACTORIAL HepG2 Assay for human Phenobarbital-responsive Enhancer Module (PBREM) (AID 2282955; active = hit-call score of the fitted dose curve at least 0.9, where 1 is the maximum; inactive = score below 0.9). Conditions: HepG2 PBREM cis-reporter, Attagene multiplexed transcription; actives raise or lower the signal. The gist of the method:
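After a 24 h incubation with test chemical, transfected HepG2 cells yield total RNA; reporter-specific RT-PCR products are fluorescently labelled, HpaI-digested and resolved by capillary electrophoresis against ROX size standards.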

The nature of assay [6]: ATG_TGFb_CIS: Attagene CIS-FACTORIAL HepG2 Assay for human Transforming Growth Factor (TGF) (AID 2282967; active = hit-call score of the fitted dose curve at least 0.9, where 1 is the maximum; inactive = score below 0.9). The note with it: HepG2 Attagene CIS TGFb reporter, mRNA transcription; actives raise or lower the signal. The procedure, abridged: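 Bidirectional fitting relative to DMSO gave the endpoint. Underlying data: reporter mRNA from HepG2 cells carrying transiently transfected cis-regulated reporter constructs, harvested 24 h after dosing and analyzed by RT-PCR and capillary electrophoresis.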

Assay [7] addresses X-box-binding protein 1 (Homo sapiens) (UniProt P17861). Description: ATG_Xbp1_CIS: Attagene CIS-FACTORIAL HepG2 Assay for human X-box Binding Protein 1 (XBP1) (AID 2282972; active = hit-call score of the fitted dose curve at least 0.9, where 1 is the maximum; inactive = score below 0.9). The note with it: HepG2 XBP1 cis-element reporter, Attagene multiplex; actives raise or lower the signal. The gist of the method:
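Fluorescence-labelled cDNA fragments from reporter transcripts, separated by capillary electrophoresis, give the signal. Source: HepG2 cells transfected with promoter-driven reporter units, harvested 24 h post-dose. DMSO served as reference for bidirectional curve fitting.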

Assay [8] has as its target Hepatocyte nuclear factor 4-alpha (Homo sapiens) (UniProt P41235). Description: ATG_HNF4a_TRANS: Attagene TRANS-FACTORIAL HepG2 Assay for human Hepatocyte Nuclear Factor 4 alpha (HNF4a) (AID 2282982). The note with it: HepG2 HNF4a transactivation reporter, mRNA readout. The procedure, abridged:
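Cells used were human HepG2, transiently carrying GAL4-UAS reporter units read out against exogenous NR-GAL4 chimeras. Reporter transcript levels after 24 h dosing were quantified by fluorescent RT-PCR and capillary electrophoresis.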

Assay [9] is described as follows: ATG_M_06_TRANS: Attagene TRANS-FACTORIAL HepG2 Assay for M06 Transcription Factor (Internal Marker) (AID 2282983). Conditions: HepG2 Attagene TRANS M06 internal marker reporter. The procedure, abridged: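 Measured by capillary electrophoresis of fluorescently labelled RT-PCR products, this endpoint reflects reporter mRNA in HepG2 cells harbouring exogenous NR-GAL4 reporter constructs after 24 h exposure, with DMSO as baseline.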

Assay [10] deals with Retinoic acid receptor RXR-alpha (Homo sapiens) (UniProt P19793). The assay is described as follows: ATG_RXRa_TRANS: Attagene TRANS-FACTORIAL HepG2 Assay for human Retinoid X Receptor alpha (RXRa) (AID 2283012). The procedure, abridged:
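HepG2 cells transiently transfected with GAL4-UAS reporter units and chimeric RXRa-Gal4 protein, treated 24 h. Reporter mRNA measured by RT-PCR, fluorescent labelling, HpaI digestion and capillary electrophoresis. Induction fitted against DMSO.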

Assay [11] is described as follows: TOX21_p53_BLA_p2_viability: Viability Assessment in the Tox21 HCT-116 p53 Agonism Beta-lactamase Assay, Phase 2 (AID 2283591).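 Also: actives lower the ATP signal meaning cytotoxicity.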 The gist of the method: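 HCT-116 p53-bla cells (4000/well) rested 5 h at 37C, then received compounds in DMSO (217-fold dilution) for 16 h at 37C, 5% CO2. After the CCF4 read, CellTiter-Glo was added; ATP luminescence was read after 30 min at room temperature.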

The target in assay [12] is Cellular tumor antigen p53 (Homo sapiens) (UniProt P04637). The assay is described as follows: TOX21_p53_BLA_p2_ratio: Tox21 HCT-116 p53 Agonism Beta-lactamase Assay, Ratio, Phase 2 (AID 2283592). The gist of the method: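 An inducible beta-lactamase reporter in HCT116 cells signals p53 pathway activation. After 16 h chemical exposure at 37C, cells load CCF4-AM substrate for 2 h at room temperature; activity is the cleaved/uncleaved emission ratio relative to DMSO.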
Chain of Cellular tumor antigen p53 (Homo sapiens) (P04637 whole entry, looked up): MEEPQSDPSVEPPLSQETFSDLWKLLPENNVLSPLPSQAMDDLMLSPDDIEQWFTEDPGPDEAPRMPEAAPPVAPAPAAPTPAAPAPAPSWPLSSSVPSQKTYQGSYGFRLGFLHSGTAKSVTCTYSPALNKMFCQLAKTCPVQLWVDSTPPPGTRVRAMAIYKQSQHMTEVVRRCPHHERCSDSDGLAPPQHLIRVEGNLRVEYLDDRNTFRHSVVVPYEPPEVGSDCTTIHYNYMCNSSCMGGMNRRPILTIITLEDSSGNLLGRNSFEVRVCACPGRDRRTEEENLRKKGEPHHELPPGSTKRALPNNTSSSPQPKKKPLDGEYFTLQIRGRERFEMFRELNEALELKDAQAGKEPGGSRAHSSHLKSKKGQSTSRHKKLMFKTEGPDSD

For assay [13] the target is unchanged. Description: TOX21_p53_BLA_p3_ratio: Tox21 HCT-116 p53 Agonism Beta-lactamase Assay, Ratio, Phase 3 (AID 2283596). The procedure, abridged:
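HCT116 p53-bla cells (4000/well) given compound in DMSO (217-fold dilution) after 5 h, incubated 16 h at 37C. CCF4-AM substrate 2 h at room temperature; 460/530 nm emission ratio, gain fitted against DMSO.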

Assay [14] shares this target. The assay is described as follows: TOX21_p53_BLA_p5_ratio: Tox21 HCT-116 p53 Agonism Beta-lactamase Assay, Ratio, Phase 5 (AID 2283599). The procedure, abridged:
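HCT-116 cells carrying a p53-inducible beta-lactamase reporter were seeded at 4000 cells/well and dosed after 5 h with compound in DMSO (217-fold dilution). After 16 h at 37C, CCF4-AM substrate was added for 2 h, and the 460/530 nm emission ratio was scored as gain-of-signal versus DMSO.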

Assay [15] in a line: TOX21_p53_BLA_p5_viability: Viability Assessment in the Tox21 HCT-116 p53 Agonism Beta-lactamase Assay, Phase 5 (AID 2283600). The procedure, abridged: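 Counter-readout for cytotoxicity: ATP-dependent luminescence from CellTiter-Glo, read in the beta-lactamase wells after 30 min at RT, following a 16 h compound exposure at 37C.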
In assay [16] the target is Cellular tumor antigen p53 (Homo sapiens) (UniProt P04637). The assay is described as follows: TOX21_p53_BLA_p4_ratio: Tox21 HCT-116 p53 Agonism Beta-lactamase Assay, Ratio, Phase 4 (AID 2283601). The procedure, abridged:
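HCT116 cells carrying an inducible beta-lactamase reporter were plated at 4000 cells/well, rested 5 h, then exposed to compounds in DMSO (217-fold dilution) for 16 h at 37C. CCF4-AM substrate was loaded 2 h at room temperature; 460/530 nm emission ratio scored gain-of-signal versus DMSO.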

Assay [17] is described as follows: ATG_M_32_TRANS: Attagene TRANS-FACTORIAL HepG2 Assay for M32 Transcription Factor (Internal Marker) (AID 2282984).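 Also: transcript level of a background control reporter unit measured by RT-PCR and capillary electrophoresis.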 Conditions: HepG2 Attagene TRANS M32 internal marker reporter. The gist of the method: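 Human hepatoma HepG2, transient MRTU transfection, 24 h treatment. RNA → RT-PCR → fluorescent primer extension → HpaI digest (2 h, 37 C) → CE. Positive-direction fit vs DMSO.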

Assay [18] can be described thus: ATG_NF_kB_CIS: Attagene CIS-FACTORIAL HepG2 Assay for human Nuclear Factor Kappa B (NF-kB) (AID 2282991; active = hit-call score of the fitted dose curve at least 0.9, where 1 is the maximum; inactive = score below 0.9). The note with it: HepG2 Attagene cis-factorial NF-kB reporter mRNA; actives raise or lower the signal. The procedure, abridged:
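HepG2, transient multi-reporter transfection, cis promoter elements (endogenous TFs). 24 h exposure. Total RNA → RT → PCR → 6-FAM label → HpaI → CE. Gain/loss vs DMSO.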

Assay [19] has as its target human Retinoid X Receptor beta (RXRb), RXRB (gene 6257) (UniProt P28702). The assay is described as follows: ATG_RXRb_TRANS: Attagene TRANS-FACTORIAL HepG2 Assay for human Retinoid X Receptor beta (RXRb) (AID 2283013). The procedure, abridged:
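HepG2 cells were transiently transfected with multiplexed GAL4-UAS reporters and a chimeric RXRb-Gal4 construct, then exposed for 24 h. Reporter mRNA was quantified by RT-PCR, FAM labeling, HpaI digestion and capillary electrophoresis; gain of signal was scored against DMSO.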

Assay [20] is described as follows: ATG_M_19_CIS: Attagene CIS-FACTORIAL HepG2 Assay for M19 Transcription Factor (Internal Marker) (AID 2282939; active = hit-call score of the fitted dose curve at least 0.9, where 1 is the maximum; inactive = score below 0.9). Conditions: HepG2 Attagene CIS-FACTORIAL M19 internal marker reporter; actives raise or lower the signal. The gist of the method: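 Signals come from fluorescence of labelled reporter-specific PCR fragments resolved by capillary electrophoresis, following 24 h treatment of HepG2 cells transfected with cis-promoter reporter units; activity was fitted in both directions relative to DMSO.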

Chain of Retinoic acid receptor alpha (Homo sapiens) (P10276 whole entry, looked up): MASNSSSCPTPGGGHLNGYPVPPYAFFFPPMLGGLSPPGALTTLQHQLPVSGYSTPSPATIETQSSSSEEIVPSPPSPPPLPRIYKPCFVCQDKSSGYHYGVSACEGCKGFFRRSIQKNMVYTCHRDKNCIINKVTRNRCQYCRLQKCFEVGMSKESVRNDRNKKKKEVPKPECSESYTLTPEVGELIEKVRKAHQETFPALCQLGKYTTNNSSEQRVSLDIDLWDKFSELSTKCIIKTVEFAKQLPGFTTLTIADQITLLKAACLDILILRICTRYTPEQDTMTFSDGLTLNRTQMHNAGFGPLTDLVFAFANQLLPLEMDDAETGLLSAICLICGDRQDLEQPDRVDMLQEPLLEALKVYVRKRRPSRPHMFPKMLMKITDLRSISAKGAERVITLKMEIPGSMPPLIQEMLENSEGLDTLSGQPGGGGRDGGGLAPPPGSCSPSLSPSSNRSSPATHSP
Chain of Hepatocyte nuclear factor 4-alpha (Homo sapiens) (P41235 whole entry, looked up, the tested form may be a part): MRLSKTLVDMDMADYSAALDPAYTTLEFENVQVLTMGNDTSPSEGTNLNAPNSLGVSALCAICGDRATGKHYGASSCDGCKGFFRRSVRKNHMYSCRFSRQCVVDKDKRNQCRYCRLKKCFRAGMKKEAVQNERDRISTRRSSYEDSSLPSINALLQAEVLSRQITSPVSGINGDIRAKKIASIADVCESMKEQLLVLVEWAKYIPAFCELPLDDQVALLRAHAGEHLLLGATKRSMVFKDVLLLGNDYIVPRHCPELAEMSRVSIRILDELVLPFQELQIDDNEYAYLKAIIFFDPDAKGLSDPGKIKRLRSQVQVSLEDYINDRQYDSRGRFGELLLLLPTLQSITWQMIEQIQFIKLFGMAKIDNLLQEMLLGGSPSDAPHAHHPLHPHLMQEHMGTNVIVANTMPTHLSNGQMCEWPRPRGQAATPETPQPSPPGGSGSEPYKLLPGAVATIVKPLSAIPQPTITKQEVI
Chain of Retinoic acid receptor RXR-alpha (Homo sapiens) (P19793 whole entry, looked up, the tested form may be a part): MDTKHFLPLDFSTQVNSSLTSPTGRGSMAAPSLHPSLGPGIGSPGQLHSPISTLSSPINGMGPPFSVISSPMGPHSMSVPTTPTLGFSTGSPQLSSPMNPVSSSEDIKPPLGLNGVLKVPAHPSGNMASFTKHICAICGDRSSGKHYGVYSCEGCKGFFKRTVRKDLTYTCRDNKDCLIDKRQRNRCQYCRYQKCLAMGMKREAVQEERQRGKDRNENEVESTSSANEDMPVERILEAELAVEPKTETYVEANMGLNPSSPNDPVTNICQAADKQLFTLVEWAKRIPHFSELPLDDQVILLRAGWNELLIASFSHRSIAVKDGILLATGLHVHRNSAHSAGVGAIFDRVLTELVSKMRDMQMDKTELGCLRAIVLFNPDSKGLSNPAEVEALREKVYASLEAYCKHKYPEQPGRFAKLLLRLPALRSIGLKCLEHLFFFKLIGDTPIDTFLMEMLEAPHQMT
Chain of Hepatocyte nuclear factor 6 (Homo sapiens) (Q9UBC0 whole entry, looked up, the tested form may be a part): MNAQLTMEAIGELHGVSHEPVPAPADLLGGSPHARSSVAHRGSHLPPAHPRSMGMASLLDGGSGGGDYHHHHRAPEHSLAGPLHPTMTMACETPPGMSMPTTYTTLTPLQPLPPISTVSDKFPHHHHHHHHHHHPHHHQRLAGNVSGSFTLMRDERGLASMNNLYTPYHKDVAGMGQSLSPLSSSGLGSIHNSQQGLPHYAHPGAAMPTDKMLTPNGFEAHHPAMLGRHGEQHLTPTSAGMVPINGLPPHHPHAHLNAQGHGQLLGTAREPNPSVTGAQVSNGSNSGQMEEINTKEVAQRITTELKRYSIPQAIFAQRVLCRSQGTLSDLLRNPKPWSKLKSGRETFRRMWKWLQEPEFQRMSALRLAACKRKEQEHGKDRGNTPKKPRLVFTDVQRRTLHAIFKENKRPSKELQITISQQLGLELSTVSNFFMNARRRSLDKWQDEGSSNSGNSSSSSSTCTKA
Chain of X-box-binding protein 1 (Homo sapiens) (P17861 whole entry, looked up, the tested form may be a part): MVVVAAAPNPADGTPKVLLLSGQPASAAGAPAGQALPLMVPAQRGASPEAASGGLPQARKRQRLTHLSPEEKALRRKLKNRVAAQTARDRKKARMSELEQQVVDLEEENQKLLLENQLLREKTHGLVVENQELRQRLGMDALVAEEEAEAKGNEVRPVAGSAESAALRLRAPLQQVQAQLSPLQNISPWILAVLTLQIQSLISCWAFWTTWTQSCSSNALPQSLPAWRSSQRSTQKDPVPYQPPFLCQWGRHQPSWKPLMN
Chain of human Retinoid X Receptor beta (RXRb), RXRB (gene 6257) (P28702 whole entry, looked up, the tested form may be a part): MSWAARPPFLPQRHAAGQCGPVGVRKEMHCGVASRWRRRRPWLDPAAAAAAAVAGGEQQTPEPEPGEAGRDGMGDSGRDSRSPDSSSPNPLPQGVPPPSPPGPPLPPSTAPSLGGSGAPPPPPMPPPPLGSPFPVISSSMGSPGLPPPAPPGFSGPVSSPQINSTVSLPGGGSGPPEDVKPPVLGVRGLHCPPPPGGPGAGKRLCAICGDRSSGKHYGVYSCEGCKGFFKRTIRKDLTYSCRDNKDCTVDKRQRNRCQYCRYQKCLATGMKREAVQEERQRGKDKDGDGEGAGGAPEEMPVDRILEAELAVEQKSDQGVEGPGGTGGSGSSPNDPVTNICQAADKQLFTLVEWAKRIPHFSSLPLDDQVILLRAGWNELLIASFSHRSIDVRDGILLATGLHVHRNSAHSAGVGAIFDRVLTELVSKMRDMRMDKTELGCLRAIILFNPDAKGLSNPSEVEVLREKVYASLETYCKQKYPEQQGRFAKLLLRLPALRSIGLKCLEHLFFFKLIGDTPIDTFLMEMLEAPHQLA

Turning to `O=C1NC(=O)C2CC=CCC12` (centres undefined), the result in [1], in assay [2], in [3], in assay [4], in [5] and in [6] was inactive. Also, the molecule was classed as inactive in [7], in [8], in assay [9], in assay [10], in assay [11] and in [12]. Moreover, the outcome in assay [13], in [14], in [15] and in assay [16] was inactive.
In the case of `CCCCCC1CCCC(=O)O1` (centres undefined), the outcome in [1], in [2], in [3], in assay [4], in assay [5] and in [8] was inactive. The call in assay [17], in [18], in [10], in [19], in assay [11] and in assay [12] was inactive. The result in [14] and in [16] was inactive.
Regarding `CC/C=C\CCCCCO`, the molecule was classed as inactive in [20], in assay [2], in assay [3], in assay [4], in assay [5] and in assay [6]. Besides, the molecule was classed as inactive in assay [7], in assay [8], in [9], in assay [10], in assay [11] and in assay [12]. Further, the result in [13], in assay [14] and in assay [15] was inactive.
For `CCCCNC(N)=O`, the molecule was classed as inactive in [1], in assay [2], in [3], in assay [4], in assay [5] and in [7]. Moreover, the result in assay [9], in assay [18], in assay [10], in assay [19], in assay [11] and in [12] was inactive. Besides, the outcome in assay [13], in [14], in assay [15] and in assay [16] was inactive.
Take `O=[N+]([O-])c1ccccc1C(F)(F)F`: the molecule was called inactive in assay [1], in assay [3], in assay [4], in [5], in assay [6] and in assay [7]. Further, the call in assay [8], in [12], in assay [13], in assay [14], in [15] and in assay [16] was inactive.
As for `c1cc[c]([Bi]([c]2ccccc2)[c]2ccccc2)cc1`, the molecule was classed as inactive in assay [20], in assay [2], in assay [3], in [4], in [5] and in [8]. In addition, the molecule was called inactive in [9], in [18] and in [10]. In addition, the AC50 in assay [6] is 40.4 µM (active); in [19], 7.42 µM (active).
On to `CC1=CCCC(C)(C)C12CCC(C)O2` (centres undefined), for which the outcome in [20], in assay [4], in assay [6], in assay [7], in [8] and in assay [9] was inactive. Also, the outcome in assay [17], in assay [10], in assay [19], in [12], in assay [13] and in [14] was inactive. Further, the call in [15] and in assay [16] was inactive.
As for `[O-][n+]1ccc(Cl)cc1`, the call in [1], in [2], in assay [4], in assay [5], in [6] and in assay [7] was inactive. Moreover, the result in assay [8], in [9], in [18], in [19] and in assay [12] was inactive.
For `c1ccc(CNc2ncnc3nc[nH]c23)cc1`, the molecule was called inactive in assay [1], in assay [2], in [3], in assay [4], in assay [5] and in assay [7]. Also, the molecule was classed as inactive in [8], in assay [9], in assay [18], in [10], in assay [11] and in [15].
For the molecule `CC(=O)OC(C)(C)Cc1ccccc1`, the molecule was classed as inactive in assay [1], in assay [4], in [6], in assay [7], in [8] and in [9]. In addition, the call in assay [18], in [10], in assay [11], in [12], in [13] and in assay [15] was inactive. For the same molecule, in [16], the outcome was inactive.
